In the library only some 6.7% were active in any assay of this set; here they are far more common.
MCF10A rerep: induces DNA re-replication in MCF 10a normal breast cells. Potency, µM (titrated, usually from 46.1 µM), without a hit: at the highest dose activity, positive = re-replication, most hits filed as activators. AID 624296. actives 2.9% (n = 350,000). MCF 10A DNA re-replication, Hoechst nuclear intensity, 48 h; note: % of control where 0% means no effect; nearly all actives have a fitted effect of over 50% in size
KB-3-1 tox: KB-3-1 parental cell cytotoxicity; actives 1.4% (n = 400,000); Potency, µM (highest dose often 46.1 µM), most hits filed as cytotoxic; AID 1347075; KB-3-1 viability, CellTiter-Glo ATP luminescence, 72 h; note: % is set by controls: 0 for no effect and ±100 for the full control effect; nearly all actives have a fitted effect of over 60% in size
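Multi-concentration cytotoxicity screen in KB-3-1 cells grown in DMEM lacking phenol red with 10% FBS. After 72 h at 37 °C with compound, ATP-dependent luminescence was recorded.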
PINK1 expr mod: changes PINK1 expression; PINK1 immunofluorescence, high-content cytometry, 24 h; Potency, µM (top dose mostly 76.6 µM), for the others: at the top dose activation (PINK1 increase), usual class: activators; actives 0.2% (n = 410,000); active = well fitted activation curve with a large enough effect; inconclusive = small, poorly fitted or top-dose-only effect; cell line not stated here; note: % of control where 0% means no effect; nearly all actives have a fitted effect of over 65% in size
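Cells are seeded, rested 12 hours, then given compound at five concentrations or DMSO for 24 hours. After fixation, blocking and antibody staining, PINK1 amount and mitochondrial localization are scored; CCCP serves as control.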
SW480 rerep: DNA re-replication induction in SW480 cells. AID 624297. actives 1.8% (n = 340,000). SW480 DNA re-replication, Hoechst DNA content imaging, 48 h. Potency, µM (top dose mostly 46.1 µM), for inactives: top-dose re-replication activation, most hits filed as activators; note: % of control where 0% means no effect; nearly all actives have a fitted effect of over 55% in size
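Readout is total intensity of Hoechst-stained nuclei, excited at 405 nm and collected at 500-530 nm. Compound treatment lasted 48 hr at 37 C in 5% CO2 before staining.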
KB-V1 cytotox: KB-V1 MDR subline cytotoxicity. KB-V1 MDR cells viability, CellTiter-Glo, 72 h. Potency, µM (titrated, usually from 46.1 µM), hits mostly cytotoxic. actives 3.4% (n = 400,000); note: % is set by controls: 0 for no effect and ±100 for the full control effect; nearly all actives have a fitted effect of over 60% in size
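In this primary screen, KB-V1 cells overexpressing P-gp are incubated with library compounds (lowest to highest concentration) for 72 h at 37 degrees C before a luminescent ATP viability read.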
* = called active by the depositor; [ ] = dose if it differs, or a comment. Unless noted, calls come from the whole dose curve; as a rule, active = well fitted curve in the direction sought with a large enough effect; inconclusive = small, poorly fitted or top-dose-only effect, or another doubt; inactive = no such curve, though single readings can be large; an effect the other way counts as inactive or inconclusive. Potency is the fitted concentration of half-maximal effect.

How did NC(=O)c1sc2nc(N3CCOCC3)c3c(c2c1N)CCCC3 do in these assays?
MCF10A rerep: inconclusive; KB-3-1 tox: inactive; PINK1 expr mod: -1%; SW480 rerep: -3%; KB-V1 cytotox: inconclusive

What do the screens show for `CC(C)CC(c1nnnn1CC1CCCO1)N1CCN(C2CCCC2)CC1` (centres undefined)?
MCF10A rerep: 1%; KB-3-1 tox: inactive; PINK1 expr mod: -2%; SW480 rerep: -1%; KB-V1 cytotox: inactive

Results for CCOc1ccc(NC(=O)N(C(C)C)C2CCN(C(C)=O)CC2)cc1 ?
PINK1 expr mod: 1%

Results for COc1ccc(NC(=O)CN2C(=O)CC(c3ccco3)Sc3ccccc32)cc1OC (centres undefined) ?
KB-3-1 tox: inactive; PINK1 expr mod: 2%; KB-V1 cytotox: 18µM*

What do the screens show for `Cc1ccc(S(=O)(=O)N2CCCOC2CNC(=O)C(=O)NCc2cccs2)cc1` (centres undefined)?
MCF10A rerep: 5%; KB-3-1 tox: inactive; PINK1 expr mod: 6%; SW480 rerep: inconclusive; KB-V1 cytotox: 9.2µM*

What do the screens show for `COCC1CCCN(Cc2ccc3c(c2)CN(C(=O)c2ccc(-c4ccc(C)o4)cc2)CCO3)C1` (centres undefined)?
PINK1 expr mod: 1%

Results for C=CCN(CC=C)S(=O)(=O)c1ccc2nc(NC(=O)C3CCCO3)sc2c1 (centres undefined) ?
MCF10A rerep: inconclusive; KB-3-1 tox: inconclusive; PINK1 expr mod: 1%; SW480 rerep: inconclusive; KB-V1 cytotox: 8.2µM*

Results for CC(C)Cc1ccc(S(=O)(=O)Nc2cccnc2)cc1 ?
MCF10A rerep: 14%; KB-3-1 tox: inactive; PINK1 expr mod: -1%; SW480 rerep: 4.6µM*; KB-V1 cytotox: inactive

What do the screens show for `COC(=O)Cn1c(=O)c2c(n(Cc3ccccc3)c1=O)N/C(=C/c1ccc(Br)cc1)C2=O`?
MCF10A rerep: 4.6µM*; KB-3-1 tox: inconclusive; PINK1 expr mod: 1%; SW480 rerep: inconclusive; KB-V1 cytotox: inconclusive

What do the screens show for `CCN(CC)c1ccc2c(C)cc(=O)oc2c1`?
MCF10A rerep: 26µM*; KB-3-1 tox: inactive; PINK1 expr mod: -1%; SW480 rerep: inconclusive; KB-V1 cytotox: inconclusive

What do the screens show for `CC(C)[C@H](NC(=O)c1ccc(C(C)(C)C)cc1)C(=O)N1CCN(Cc2ccc3c(c2)OCO3)CC1`?
MCF10A rerep: 18µM*; KB-3-1 tox: inconclusive; PINK1 expr mod: 1%; SW480 rerep: inconclusive; KB-V1 cytotox: inconclusive

Results for CCOc1ccccc1CNC(=O)C1CCN(c2nnc(C)c3c(C)n(-c4ccc(C)cc4)nc23)CC1 ?
MCF10A rerep: 23µM*; KB-3-1 tox: inconclusive; PINK1 expr mod: -2%; SW480 rerep: inconclusive; KB-V1 cytotox: inactive

What do the screens show for `Cc1ccc(S(=O)(=O)NN=C2CCc3ccccc32)cc1`?
KB-3-1 tox: inactive; PINK1 expr mod: 0%; KB-V1 cytotox: inactive

Results for COc1ccccc1-n1c(SCC(=O)NC2CCS(=O)(=O)C2)nc2cc([N+](=O)[O-])ccc21 (centres undefined) ?
MCF10A rerep: -1%; KB-3-1 tox: inactive; PINK1 expr mod: 1%; SW480 rerep: 0%; KB-V1 cytotox: inactive

Results for CC[n+]1c(/C=C2\C=C(C)CC(C)C2)sc2ccccc21 (centres undefined) ?
MCF10A rerep: 23µM*; KB-3-1 tox: inactive; PINK1 expr mod: inconclusive; SW480 rerep: 2%; KB-V1 cytotox: inactive

Results for CC(=O)Nc1cccc(-c2ccnc3c2CC(C)(C(=O)NCCc2ccccc2)O3)c1 (centres undefined) ?
KB-3-1 tox: 4.1µM*; PINK1 expr mod: 4%; KB-V1 cytotox: inconclusive

Results for Cn1cnc2ncnn2c1=S ?
KB-3-1 tox: inactive; PINK1 expr mod: 0%; KB-V1 cytotox: inactive

Results for O=[N+]([O-])c1cccc(C2CC(c3ccccc3)=NN2c2ccccc2)c1 (centres undefined) ?
MCF10A rerep: 9%; KB-3-1 tox: inactive; PINK1 expr mod: 4%; SW480 rerep: 13%; KB-V1 cytotox: inconclusive

Results for CCOC(=O)/C=C/C(=O)OCC(=O)Nc1ccc(Cl)cn1 ?
MCF10A rerep: 21µM*; KB-3-1 tox: inactive; PINK1 expr mod: 1%; SW480 rerep: 1%; KB-V1 cytotox: inactive

Results for O=C(Nc1cccc(Oc2ccccc2)c1)c1ccc(-n2cncn2)c2ccoc12 ?
KB-3-1 tox: inactive; PINK1 expr mod: 3%; KB-V1 cytotox: inactive

What do the screens show for `O=C(NNS(=O)(=O)c1ccc(F)cc1)c1ccccc1F`?
MCF10A rerep: -1%; KB-3-1 tox: inactive; PINK1 expr mod: 0%; SW480 rerep: 18µM*; KB-V1 cytotox: inactive

How did O=C(Nc1nnc(SCC(=O)N2CCCCC2)s1)c1c(F)cccc1F do in these assays?
MCF10A rerep: -1%; KB-3-1 tox: inactive; PINK1 expr mod: 7%; SW480 rerep: -10%; KB-V1 cytotox: inactive

How did O=C(CCl)N1c2ccccc2Oc2ccc3ccccc3c21 do in these assays?
MCF10A rerep: 18µM*; KB-3-1 tox: inactive; PINK1 expr mod: inconclusive; SW480 rerep: 5.8µM*; KB-V1 cytotox: inconclusive

How did COC(=O)[C@@H]1CCCN1Cc1ccc2c(c1)CN(Cc1ccc3c(c1)CCO3)CCO2 do in these assays?
PINK1 expr mod: 2%

Results for O=C(c1ccccc1)c1cnc(Nc2ccccc2Cl)s1 ?
MCF10A rerep: inconclusive; KB-3-1 tox: inactive; PINK1 expr mod: -22%[38.3 µM]; SW480 rerep: 22%; KB-V1 cytotox: 13µM*

How did Cc1ccc(OCC(O)Cn2c(=N)n(CCN3CCCCC3)c3ccccc32)cc1 (centres undefined) do in these assays?
MCF10A rerep: inconclusive; KB-3-1 tox: 21µM*; PINK1 expr mod: -5%; SW480 rerep: inconclusive; KB-V1 cytotox: 23µM*

What do the screens show for `COc1ccc(C2CCCN2CC(O)COc2ccccc2C(C)C)cc1` (centres undefined)?
MCF10A rerep: inconclusive; KB-3-1 tox: inactive; PINK1 expr mod: 27%; SW480 rerep: inconclusive; KB-V1 cytotox: inconclusive

Results for COc1ccc(Nc2cc(C)c3cc(NC(=O)c4ccccc4Cl)ccc3n2)cc1 ?
KB-3-1 tox: inactive; PINK1 expr mod: 7%; KB-V1 cytotox: 18µM*

What do the screens show for `CCOC(=O)/C(C#N)=C/c1cn(CCOc2ccc(OC)cc2)c2ccccc12`?
MCF10A rerep: 16µM*; KB-3-1 tox: inactive; PINK1 expr mod: 0%; SW480 rerep: 4%; KB-V1 cytotox: inactive

Results for O=c1[nH]c(C(F)(F)C(F)(F)C(F)(F)F)no1 ?
MCF10A rerep: 5%; KB-3-1 tox: inactive; PINK1 expr mod: 1%; SW480 rerep: -11%; KB-V1 cytotox: inactive

Results for O=C(N[C@@H](Cc1ccccc1)C(=O)NC1CCCCCC1)c1ccco1 ?
MCF10A rerep: -4%; KB-3-1 tox: inconclusive; PINK1 expr mod: 3%[38.3 µM]; SW480 rerep: 1%; KB-V1 cytotox: 5.2µM*

Source: PubChem (National Center for Advancing Translational Sciences (NCATS))
